Screening results: PubChem, National Center for Advancing Translational Sciences (NCATS)
An excerpt weighted towards active compounds, which were near 7% of everything screened.
GCN5L2 inh = qHTS Assay for Inhibitors of GCN5L2; Histone acetyltransferase KAT2A (Homo sapiens), Q92830; GCN5L2 HAT assay, ThioGlo1 CoA-SH fluorescence; Potency, µM (doses to about 58.9 µM), actives largely listed as inhibitors; hit rate 0.21% among 390,000
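Titration-based screen in which CoA formation is detected via maleimide probe ThioGlo1 (50uM) turning fluorescent on thiol reaction; substrates H3(1-25) 75uM and acetyl-CoA 70uM, GCN5L2 20nM, 20 min incubation at room temperature.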
PLK1 PBD inh = qHTS for Inhibitors of PLK1-PDB (polo-like kinase 1 - polo-box domain): Primary Screen; Serine/threonine-protein kinase PLK1 (Homo sapiens), P53350; Plk1 PBD binding of FITC phosphopeptide, fluorescence polarization; Potency, µM, usual class: inhibitors; hit rate 2.8% among 360,000; AID 720504, 2013; also: series mostly up to about 57 µM; nearly all actives have a fitted effect of over 65% in size
BAZ2B block = qHTS Assay for Inhibitors of BAZ2B; hit rate 4.4% among 360,000; AlphaScreen BAZ2B-H3K14Ac peptide displacement; AID 504333, 2011; Potency, µM (series often up to 114 µM), hits mostly inhibitors; also: nearly all actives have a fitted effect of over 60% in size
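AlphaScreen displacement: compounds (up to 110uM) incubated 30 min at room temperature with a preformed 50 nM BAZ2B/50 nM biotinylated H3K14Ac peptide complex in PBS pH 7.4 with Tween-20. Donor and acceptor beads at 10 ug/mL final added, 20 min light-protected before reading.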
JMJD2A Tudor inh = qHTS Assay for Inhibitors of JMJD2A-Tudor Domain | AID 504339, 2011 | hit rate 4.4% among 390,000 | Potency, µM (doses to about 114 µM), actives largely listed as inhibitors | AlphaScreen JMJD2A-Tudor / H3K4me3 peptide binding | Lysine-specific demethylase 4A (Homo sapiens), O75164; also: nearly all actives have a fitted effect of over 50% in size
PI5P4Ka inh = qHTS for Inhibitors of phosphatidylinositol 5-phosphate 4-kinase (PI5P4K); PI5P4Kalpha enzyme, ADP-Glo luminescence, 60 min; active compounds read low; Phosphatidylinositol 5-phosphate 4-kinase type-2 alpha (Homo sapiens), P48426; hit rate 1.2% among 330,000; max response, %; AID 652105, 2013; active = max response of -50% or lower; inconclusive = between -30% and -50%; inactive = -30% or higher; also: value at the top dose of about 77 µM
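qHTS, 1536-well: enzyme/substrate mix, compound by pin tool, 5 microM ATP final; RT 60 min; ADP-Glo reagents 1 (45 min) then 2 (30 min); luminescence.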
HP1b chromo inh = HTS for Inhibitors of HP1-beta Chromodomain Interactions with Methylated Histone Tails. AlphaScreen HP1-beta / biotin-H3K9me3 peptide binding. Chromobox protein homolog 1 (Homo sapiens), P83916. AID 540317, 2011. Potency, µM (series often up to 114 µM), usual class: inhibitors. hit rate 0.56% among 390,000; also: nearly all actives have a fitted effect of over 70% in size
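AlphaScreen: HP1-beta (50 nM) preformed 30 min with biotin-H3(1-18)K9me3 peptide (50 nM) in PBS pH 7.4, 0.01% Tween-20. Compound added for 30 min at RT, then streptavidin donor/nickel chelate acceptor beads (10 ug/mL) for 30 min.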
Numbers stand for hits; - = inactive; ? = inconclusive; . = no result given; [ ] = dose if it differs, or a comment. Unless noted, calls follow the shape of the dose curve; as a rule, active = well fitted curve in the direction sought with a large enough effect; inconclusive = small, poorly fitted or top-dose-only effect, or another doubt; inactive = no such curve, though single readings can be large; an effect the other way counts as inactive or inconclusive.

SMILES | GCN5L2 inh | PLK1 PBD inh | BAZ2B block | JMJD2A Tudor inh | PI5P4Ka inh | HP1b chromo inh
CCOc1ccccc1N(C)C(=O)CCS(=O)(=O)c1ccc2c(c1)NC(=O)C(C)S2 (stereo unspecified) | - | 27µM | - | ? | - | -
Cc1ccc(/C=c2\sc3n(c2=O)CN(c2ccc(Br)cc2)CN=3)o1 | - | ? | - | -[11.4 µM] | - | -
COCCCn1c2nc3ccccc3nc2c2c(=O)n(Cc3ccc(Cl)cc3)cnc21 | - | - | - | - | - | -
CCS(=O)(=O)c1ccc(O)c(NC(=O)Nc2ccccc2OC)c1 | - | - | - | - | - | -
N#CCSc1nc2sccc2c(=O)n1-c1ccccc1 | - | - | - | - | -70 | -
CC1=NN(c2ccccc2)C(=O)C1C=Nc1ccc(N(C)C)cc1 (stereo unspecified) | - | - | 35.5µM | 44.7µM | - | ?
CC(=O)Oc1ccc(-c2cc3c(OC(C)=O)cc(OC(C)=O)cc3oc2=O)cc1 | . | - | . | - | -56 | -
COc1ccc(-n2c(CCc3ccccc3)n[nH]c2=S)cc1 | - | - | - | 11µM | - | -
Nc1ccc2nc3c(=O)n(CCc4ccccc4)c(=O)[nH]c3nc2c1 | - | 4.2µM | - | - | -63 | -
O=C(c1csc(Nc2ccccc2Cl)n1)N1CCCC1 | - | - | - | - | - | -
CCOC(=O)c1ccc(NC(=O)CSc2cn(CC(=O)N3CCCC3)c3ccccc23)cc1 | - | . | - | - | . | -
CCOC(=O)C1CCCN(Cc2ccc(OCc3ccccc3)cc2)C1 (stereo unspecified) | - | - | - | ? | - | ?
Cc1cc(C)cc(OCCSc2nc3ccc(NC(=O)c4ccc5c(c4)OCO5)cc3s2)c1 | - | . | - | - | . | -
O=C(CSc1nc2c([nH]c3ccccc32)c(=O)n1-c1ccc(F)cc1)NCc1ccc(F)cc1 | - | . | - | - | . | -
O=c1cc(CO)oc(C(Nc2ccccn2)c2cccc(F)c2)c1O (stereo unspecified) | - | 24µM | - | 20µM | - | ?
NC(=O)N/N=C/c1ccccc1OC(=O)c1ccccc1Br | - | - | - | - | - | -
COc1cccc(C(Nc2ccccn2)c2oc(CO)cc(=O)c2O)c1 (stereo unspecified) | - | 21µM | 79µM | 45µM | - | ?
CCC(Sc1ccc2nnc(-c3cccnc3)n2n1)C(=O)O (stereo unspecified) | - | - | - | - | -58.3 | -
O=C(O)CCN1C(=O)c2ccccc2C1=O | - | - | - | - | - | -
CSc1ccc(NC(=O)NCCCN2CCC(Cc3ccccc3)CC2)cc1 | - | - | 40µM | ? | - | -
O=C(Nc1cc(S(=O)(=O)Nc2ccc(Cl)cc2)ccc1N1CCCCC1)c1ccc(F)cc1 | - | 12µM | - | ? | - | ?
CCSc1nnc(NC(=O)C2Cc3ccccc3CN2C(=O)c2ccco2)s1 (stereo unspecified) | - | ? | ? | 79.4µM | -51.6 | -
Cc1ccc(NC(=O)CSc2nc(C)cc(C)c2C(=O)Nc2cccc(C)c2)cc1 | - | . | - | - | . | -
c1ccc(-c2cc3ncc4c(n3n2)-c2ccccc2OC4)cc1 | - | . | - | - | . | -
CCOc1ccc(Nc2nc(Cc3nnc(SCC(=O)NCC4CCCO4)n3C)cs2)cc1 (stereo unspecified) | - | ? | ? | ? | - | -
SMILES | GCN5L2 inh | PLK1 PBD inh | BAZ2B block | JMJD2A Tudor inh | PI5P4Ka inh | HP1b chromo inh
S=C1SCN(Cc2ccccn2)CN1Cc1ccco1 | - | ? | 18µM | 6.3µM | . | -
Nc1ccc2c(c1Cl)C(=O)c1ccc(N)c(Cl)c1C2=O | ? | ? | 56µM | 56µM | - | -
CC1(C)CC(=O)C2=C(C1)c1c(ccc3ccccc13)NC2c1cc([N+](=O)[O-])cc([N+](=O)[O-])c1O (stereo unspecified) | ? | 3.4µM | 50µM | 56µM | -59 | ?
Nc1nonc1C(=O)NCCNC(=O)c1cccc(Cl)c1 | - | - | - | - | - | -
CCN(CC)CCNC(C(=O)Nc1cccc(C(C)=O)c1)c1ccccc1 (stereo unspecified) | - | - | 56.2µM | 1.12µM | - | ?
Cc1ccc(/C=N/NC(=O)c2nnn(-c3nonc3N)c2CNc2ccccc2)cc1 | - | 19µM | - | 22µM | - | -
O=C(O)c1ccccc1-c1ncc(-c2ccccc2)o1 | . | - | . | - | - | -
Cc1ccc(-n2c(=O)c3ccc(C(=O)NCc4ccco4)cc3n(Cc3ccc(Cl)cc3)c2=O)cc1 | - | . | . | - | . | -
COc1cc(/C=C2\C(=O)N(CCC#N)N=C2C)c(Br)cc1OC(C)C | - | 1.7µM | - | - | . | -
O=C(O)c1cccc(C(=O)O)c1Br | - | - | ? | 89µM | - | -
Cc1cccc(N(Cc2ccccc2)C(=O)c2cccc(S(=O)(=O)N3CC(C)OC(C)C3)c2)c1 (stereo unspecified) | - | - | - | - | - | -
COc1cc(/C=C(\C#N)c2nc3ccccc3[nH]2)cc(OC)c1O | - | - | 40µM | ? | ? | -
COc1ccc(-c2csc(C(C)(O)c3ccc(F)c(F)c3)n2)cc1OC (stereo unspecified) | . | - | . | . | - | .
O=C(NC1CCCC1)C(c1ccncc1)N(CCCN1CCOCC1)C(=O)c1ccc(-c2ccccc2)[nH]1 (stereo unspecified) | - | - | - | - | - | -
O=[N+]([O-])c1ccc(CN2CCN(c3ccc(F)cc3)CC2)o1 | - | - | ? | 11µM | - | ?
CO/N=C/C(=N\Nc1ccccc1)C(=O)c1ccccc1 | - | 24µM | - | -[11.4 µM] | - | -
COC(=O)c1ccccc1NC(=O)CSc1ncn[nH]1 | - | - | - | - | - | -
CCN(c1ccc(OC)cc1)S(=O)(=O)c1csc(C(=O)N2CCCC2)c1 | - | - | - | - | - | -
CCOC(=O)C1=CN(CC2CCCO2)C=C(C(=O)OCC)C1c1ccccc1C(F)(F)F (stereo unspecified) | - | - | - | - | - | -
Cc1c(C(=O)Nc2c3c(nn2C(C)(C)C)CS(=O)(=O)C3)cccc1[N+](=O)[O-] | - | 7.5µM | - | ? | - | -
CCOc1ccc(Br)cc1CC(=O)O | . | - | . | - | - | -
CC(C)CCNc1nc2c(-c3ccccc3)nnn2c2ccccc12 | - | . | - | - | . | -
O=C(C1CCN(S(=O)(=O)c2ccc(Cl)c(C(F)(F)F)c2)CC1)N1CCC1 | - | - | - | - | - | -
CC(=O)N(CCC(Cc1ccccc1)c1ccco1)Cc1ccco1 (stereo unspecified) | - | - | ? | - | ? | -
